According to PubChem BioAssay (Tox21):
Inconclusive results are not listed. A number with no mark means an inactive call. Activity calls are given as the source filed them. Calls follow the shape of the dose curve; as a rule, active = well fitted cell-killing curve with a large enough effect in the repeat runs; inconclusive = weak or mixed curves, or effect the other way; inactive = flat fitted curve, though single readings scatter.

Experiment: qHTS assay to identify small molecule antagonists of the constitutive androstane receptor (CAR) signaling pathway - cell viability counter screen (AID 1224837); also: nearly all actives have a fitted effect of over 45% in size
Conditions: HepG2-CYP2B6-hCAR viability, CellTiter-Fluor, 23 h, co-treated with 50 nM CITCO; series mostly up to 92.4 µM; activity change, negative = cytotoxicity: at the top concentration
Source text: National Center for Advancing Translational Sciences [NCATS]
NIH Chemical Genomics Center [NCGC]
U.S. Environmental Protection Agency [EPA]
National Institutes of Environmental Health Sciences [NIEHS]
National Toxicology Program [NTP]
U.S. Food and Drug Administration [FDA]
The constitutive androstane receptor (CAR) is a nuclear receptor which regulates multiple drug metabolizing enzymes (DMEs) and transporters. Activating CAR will generally increase the transcription and subsequent translation of CYP2B6 and CYP3A4. These two DMEs represent about 50% of the drug metabolizing potential in the body. When CAR is deactivated, the metabolizing potential in the body will decrease, subsequently increasing the toxicity in the body or lowering the therapeutic potential of a pro-drug. Recently, there have also been studies performed indicating CARs role in energy metabolism and cancer therapy. Therefore, inhibiting CARs activity could have a potential effect on diabetes and cancer. Identifying environmental toxins and compounds which modulate CAR, through the use of the Tox21 10K compound collection, will be an important step in determining the toxicity and potential therapeutic effects these factors will have on the human body. To differentiate true CAR antagonists from cytotoxic substances, the assay is multiplexed with a cell viability assay.
Tox21 Assay Protocol Summary:
A double-stable (hCAR and CYP2B6-2.2kb) transfected cell line, derived from human hepatoma (HepG2) cells, was utilized for the duration of the quantitative high-throughput screens. The HepG2-CYP2B6-hCAR cells were dispensed at 2500 cells/4 uL/well in 1536-well white solid bottom plates using a Multidrop Combi. After the assay plates were incubated at 37 C/5% CO2 for 4 hrs, 23 nL of compounds at 15 concentrations (from 5-48 columns) or positive control (from 1 to 4 columns) were transferred to the assay plates using a Pintool station. One uL of CITCO (final concentration = 50 nM) was added, using a Flying Reagent Dispenser, inside each well. After a 23 hr incubation period at 37 C/5% CO2, 1 uL of CellTiter-Fluor reagent was added into each well of the assay plates using a Flying Reagent Dispenser. The fluorescence intensity in the plates was then measured using a ViewLux plate reader.
% is scaled to controls: 0 for no effect and ±100 for the full control effect; potency is read from the fitted curve at half-maximal effect.

In order of rising “activity change, negative = cytotoxicity” value:
1. CCc1nn(CCCN2CCN(c3cccc(Cl)c3)CC2)c(=O)n1CCOc1ccccc1  -27.6% [at 42.5 µM]
2. Cc1nc2ccccn2c(=O)c1CCN1CCC(C(=O)c2ccc(F)cc2)CC1  -13.9% [at 42.5 µM]
3. CCOCCn1c(C2CCN(CCc3ccc(C(C)(C)C(=O)O)cc3)CC2)nc2ccccc21  -12.7% [at 42.5 µM]
4. COc1cc2c(cc1OC)-c1cc(=Nc3c(C)cc(C)cc3C)n(C)c(=O)n1CC2  -10.4% [at 42.5 µM]
5. CC(C)(C)C(=O)C(Oc1ccc(Cl)cc1)n1ccnc1 (stereo not given)  -8.97% [at 42.5 µM]
6. CCc1c2c(nc3ccc(OC(=O)N4CCC(N5CCCCC5)CC4)cc13)-c1cc3c(c(=O)n1C2)COC(=O)[C@]3(O)CC  -8.42% [at 42.5 µM]
7. CCCCCC=CCC=CCCCCCCCC(=O)OCC  -5.14% [at 42.5 µM]
8. CCC(C(=O)OCCOCCN(CC)CC)c1ccccc1 (stereo not given)  -2.5% [at 42.5 µM]
9. COc1cc2[nH]c(=O)[nH]c(=O)c2cc1OC  -1.29% [at 42.5 µM]
10. Cc1cc(C(=C2C=CC(=Nc3ccc(S(=O)(=O)O)cc3S(=O)(=O)O)C=C2)c2ccc(Nc3ccc(S(=O)(=O)O)cc3)cc2)ccc1N  -0.795% [at 42.5 µM]
11. CC(=O)N(c1onc(C)c1C)S(=O)(=O)c1ccc(N)cc1  -0.716% [at 42.5 µM]
12. CC(=O)Oc1ccc2c(c1)CC[C@@H]1[C@@H]2CC[C@]2(C)[C@@H](O)CC[C@@H]12  0.234% [at 42.5 µM]
13. O=[N+]([O-])c1cccc(S(=O)(=O)NCCNS(=O)(=O)c2cccc([N+](=O)[O-])c2)c1  1.71% [at 42.5 µM]
14. Brc1cc(-c2ccc(Br)c(Br)c2Br)cc(Br)c1Br  2.64% [at 42.5 µM]
15. O=C(NCCCN1CCOCC1)c1ccc(Cl)cc1  4.25% [at 42.5 µM]
16. Cc1cc(OI)c(C(C)C)cc1-c1cc(C(C)C)c(OI)cc1C  9.8% [at 42.5 µM]

In order of rising “activity change, negative = cytotoxicity” value:
1. Nc1ccc(Cl)cc1[N+](=O)[O-]  -15.7%
2. O=C(c1ccc(O)cc1)c1ccc(Cl)cc1  -11.5%
3. CC[C@H](NC(=O)c1cc(F)ccc1NS(=O)(=O)c1cccc2cccnc12)c1ccccc1  -11.2%
4. O=C(Nc1ccccc1)Nc1ccccc1  -6.61%
5. CC1CC(O)CC(C)(C)C1 (stereo not given)  -4.08%
6. C=CC(C)=CCC=C(C)C  -3.2%
7. c1cnc2c(n1)CCCC2  -2.07%
8. CCCCC(=O)O[C@]1(C(=O)CO)[C@@H](C)C[C@H]2[C@@H]3CCC4=CC(=O)C=C[C@]4(C)[C@@]3(F)[C@@H](O)C[C@@]21C  -0.786%
9. OCC1CC=CCC1 (stereo not given)  -0.776%
10. OC/C(Br)=C(\Br)CO  -0.725%
11. O=C1NCCN1  -0.402%
12. CC(=O)Nc1ccc(N)cc1  -0.184%
13. C[Si]1(C)O[Si](C)(C)O[Si](C)(C)O1  0.669%
14. O=C(O)c1cccnc1C(=O)O  1.28%
15. O=C(CS)OCCOC(=O)CS  3.18%
16. Fc1c(F)c(F)c(Br)c(F)c1F  3.42%
17. C=C(C)C(=O)OCCOC(=O)CC(C)=O  3.57%
18. CC1=CC(O)CC(C)(C)C1 (stereo not given)  3.78%
19. CCC(C)=O  4.54%
20. CCCCCCCCCCOS(=O)(=O)O  12.7%
21. CCCOC(=O)c1ccc(C(=O)OCCC)nc1  14%

For `COCc1c(C(C)C)nc(C(C)C)c(/C=C/[C@@H](O)C[C@@H](O)CC(=O)O)c1-c1ccc(F)cc1`, the Potency was “inactive”.
In the case of `CO[C@@]12[C@H](COC(N)=O)C3=C(C(=O)C(C)=C(N)C3=O)N1C[C@@H]1N[C@@H]12`, the Potency was 9.44 µM (active).

`[O]=[Bi]` showed an activity change, negative = cytotoxicity of -5.97% [at 8.39 µM].
